Drawing on ChEMBL document CHEMBL3988442, “University of Dundee, Small-Polar-MMV Screening Library” (2021), this text covers Percent Effect for eight molecules.

Set-up in all cases: scale not given: direction of the effect not stated beside the values
The target in assay [1] is Protein translocase subunit SecA (Escherichia coli (strain K12)) (UniProt P10408). Briefly: Assay to Identify E. coli SecA ATPase Inhibitors. Format: functional. The settings on record: 30 µM.
Assay [2] has as its target T1, Ubiquitin-activating enzyme e1, putative (Leishmania donovani (strain BPK282A1)) (UniProt E9BSI1).
T1 sequence (whole entry): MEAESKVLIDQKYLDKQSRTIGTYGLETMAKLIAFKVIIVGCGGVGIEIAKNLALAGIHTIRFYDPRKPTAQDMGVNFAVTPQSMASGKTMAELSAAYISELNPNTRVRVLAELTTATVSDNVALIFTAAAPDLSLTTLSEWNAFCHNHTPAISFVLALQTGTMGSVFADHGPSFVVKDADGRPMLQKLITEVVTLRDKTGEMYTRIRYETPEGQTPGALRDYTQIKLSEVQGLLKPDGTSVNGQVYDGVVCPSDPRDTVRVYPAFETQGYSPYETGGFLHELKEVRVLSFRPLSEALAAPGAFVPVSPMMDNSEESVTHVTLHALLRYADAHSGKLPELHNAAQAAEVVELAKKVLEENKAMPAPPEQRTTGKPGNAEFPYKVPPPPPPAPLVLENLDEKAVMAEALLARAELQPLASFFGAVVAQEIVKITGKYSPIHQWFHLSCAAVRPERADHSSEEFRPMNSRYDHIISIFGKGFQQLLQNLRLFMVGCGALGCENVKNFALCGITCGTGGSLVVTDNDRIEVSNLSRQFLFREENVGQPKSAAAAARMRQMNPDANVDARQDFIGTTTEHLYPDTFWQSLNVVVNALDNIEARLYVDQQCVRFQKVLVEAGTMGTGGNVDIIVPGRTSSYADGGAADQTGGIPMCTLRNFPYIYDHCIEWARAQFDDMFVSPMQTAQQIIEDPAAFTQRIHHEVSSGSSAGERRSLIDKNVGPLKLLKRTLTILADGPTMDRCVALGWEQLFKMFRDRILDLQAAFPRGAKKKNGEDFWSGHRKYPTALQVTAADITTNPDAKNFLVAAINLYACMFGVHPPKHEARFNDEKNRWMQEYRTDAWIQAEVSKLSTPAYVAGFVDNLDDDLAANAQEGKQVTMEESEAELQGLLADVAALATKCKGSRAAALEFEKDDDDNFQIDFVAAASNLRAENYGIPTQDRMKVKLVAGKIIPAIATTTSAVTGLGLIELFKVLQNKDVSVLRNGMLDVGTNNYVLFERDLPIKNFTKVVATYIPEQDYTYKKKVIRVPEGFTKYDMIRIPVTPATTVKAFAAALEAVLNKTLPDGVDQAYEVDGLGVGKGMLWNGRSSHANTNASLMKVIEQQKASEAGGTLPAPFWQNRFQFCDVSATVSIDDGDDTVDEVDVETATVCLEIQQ
Briefly: Leishmania donovani Ubiquitin Activating Enzyme (LdE1). Format: functional. The conditions noted are these: 30 µM.

Assay [3] deals with AMP-activated protein kinase, AMPK (Homo sapiens) (UniProt P54646+O43741+P54619+Q9UGJ0+Q9Y478+Q13131+Q9UGI9). Briefly: AMP-dependent Kinase enzyme assay. An in vitro enzyme assay that detects ADP turnover that is directly proportional to AMPK activity. This uses naive AMPK that is activated during the assay with MK-8722. Format: functional. The settings on record: 30 µM.
The target of assay [4] is Sialic acid-binding Ig-like lectin 9 (Homo sapiens) (UniProt Q9Y336). Briefly: Hs-Siglec9 ALPHAscreen SOP 20170721. The settings on record: 10 µM. For orientation: Alpha assays give light when donor and acceptor beads are brought close together.
Assay [5] deals with Trypanosoma cruzi. Briefly: Trypanosoma cruzi phosphomannomutase and mannose-1-phosphate guanylyltransferase assay. Format: functional. The conditions noted are these: 10 µM.
Assay [6] concerns the target T2, Arginase-2, mitochondrial (Homo sapiens) (UniProt P78540).
T2 sequence (whole entry): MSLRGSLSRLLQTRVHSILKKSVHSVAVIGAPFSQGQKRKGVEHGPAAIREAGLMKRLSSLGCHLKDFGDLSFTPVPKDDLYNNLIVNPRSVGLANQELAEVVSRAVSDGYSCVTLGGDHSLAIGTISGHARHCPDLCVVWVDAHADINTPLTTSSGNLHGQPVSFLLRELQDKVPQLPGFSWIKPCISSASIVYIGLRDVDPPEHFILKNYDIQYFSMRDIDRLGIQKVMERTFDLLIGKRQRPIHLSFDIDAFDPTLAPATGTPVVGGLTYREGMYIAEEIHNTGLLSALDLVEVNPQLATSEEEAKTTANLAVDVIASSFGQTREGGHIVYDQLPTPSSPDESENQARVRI
Briefly: in vitro enzyme assay to detect the production of urea directly proportional to the activity of Arginase II. Further: in the data most compounds retested in dose-response had high values. Format: functional. The conditions noted are these: 33.3 µM.

In assay [7] the target is T3, Proteasome subunit beta (Trypanosoma cruzi) (UniProt O96673).
T3 sequence (whole entry): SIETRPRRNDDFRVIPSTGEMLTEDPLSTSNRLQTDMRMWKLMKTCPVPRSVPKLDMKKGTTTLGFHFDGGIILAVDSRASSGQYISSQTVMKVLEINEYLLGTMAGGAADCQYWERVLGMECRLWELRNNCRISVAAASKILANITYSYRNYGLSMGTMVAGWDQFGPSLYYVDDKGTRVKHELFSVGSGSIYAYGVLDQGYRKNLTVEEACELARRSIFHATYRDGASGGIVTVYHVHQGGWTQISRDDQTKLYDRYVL
Briefly: Trypanosoma cruzi proteasome chymotrypsin-like activity (TcProtChymo) assay. Further: in the data most compounds retested in dose-response had high values. Format: functional. The conditions noted are these: 9.37 µM.

The species named for assay [8] is Homo sapiens. Briefly: To identify inhibition of the IFN signalling (Jak-Stat) pathway via expression of an eGFP reporter gene under the control of an IFN-stimulated response element (ISRE) containing MxA promoter. Type of assay: functional. The conditions noted are these: 30 µM. In general terms: A reporter such as luciferase makes a cellular process visible.
Assay [9] has as its target T4, Tyrosyl-tRNA synthetase, putative (Trypanosoma cruzi (strain CL Brener)) (UniProt Q4DSP6).
T4 sequence (whole entry): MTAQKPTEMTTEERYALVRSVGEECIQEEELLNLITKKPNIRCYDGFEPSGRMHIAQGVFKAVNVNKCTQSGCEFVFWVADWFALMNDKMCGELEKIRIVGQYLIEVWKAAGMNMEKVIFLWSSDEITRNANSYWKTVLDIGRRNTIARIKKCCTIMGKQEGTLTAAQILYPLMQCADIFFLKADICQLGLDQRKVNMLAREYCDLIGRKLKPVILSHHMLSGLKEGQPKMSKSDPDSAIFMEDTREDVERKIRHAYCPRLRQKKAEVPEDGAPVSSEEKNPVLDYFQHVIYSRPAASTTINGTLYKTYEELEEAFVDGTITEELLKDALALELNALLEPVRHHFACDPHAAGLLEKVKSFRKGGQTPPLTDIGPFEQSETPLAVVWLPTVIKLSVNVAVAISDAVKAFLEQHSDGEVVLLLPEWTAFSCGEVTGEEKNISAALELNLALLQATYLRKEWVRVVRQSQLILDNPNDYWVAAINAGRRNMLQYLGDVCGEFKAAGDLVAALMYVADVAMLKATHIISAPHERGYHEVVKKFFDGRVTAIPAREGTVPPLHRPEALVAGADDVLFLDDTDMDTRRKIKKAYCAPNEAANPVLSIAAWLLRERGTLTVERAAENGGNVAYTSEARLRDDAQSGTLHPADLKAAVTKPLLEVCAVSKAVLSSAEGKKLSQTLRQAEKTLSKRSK
Briefly: Trypanosoma cruzi tyrosyl tRNA synthetase (TcYRS) _High Tyrosine SOP. Further: in the data most compounds retested in dose-response had high values. The settings on record: 30 µM. Format: functional.

For assay [10], the target named is T4, Tyrosyl-tRNA synthetase, putative (Trypanosoma cruzi (strain CL Brener)). Briefly: Trypanosoma cruzi tyrosyl tRNA synthetase (TcYRS) SOP. Type of assay: functional. The settings on record: 30 µM.
Assay [11] addresses Chromo domain-containing protein 1 (Saccharomyces cerevisiae (strain ATCC 204508 / S288c) (Baker's yeast)) (UniProt P32657). Briefly: ScCHD-1 Enzyme Inhibition Assay. Further: in the data most compounds retested in dose-response had high values. Format: functional. The conditions noted are these: 30 µM.

For some of these results: Potency and affinity values are given separately.

Chromo domain-containing protein 1 (Saccharomyces cerevisiae (strain ATCC 204508 / S288c) (Baker's yeast)), sequence (P32657 whole entry, the tested form may be a part): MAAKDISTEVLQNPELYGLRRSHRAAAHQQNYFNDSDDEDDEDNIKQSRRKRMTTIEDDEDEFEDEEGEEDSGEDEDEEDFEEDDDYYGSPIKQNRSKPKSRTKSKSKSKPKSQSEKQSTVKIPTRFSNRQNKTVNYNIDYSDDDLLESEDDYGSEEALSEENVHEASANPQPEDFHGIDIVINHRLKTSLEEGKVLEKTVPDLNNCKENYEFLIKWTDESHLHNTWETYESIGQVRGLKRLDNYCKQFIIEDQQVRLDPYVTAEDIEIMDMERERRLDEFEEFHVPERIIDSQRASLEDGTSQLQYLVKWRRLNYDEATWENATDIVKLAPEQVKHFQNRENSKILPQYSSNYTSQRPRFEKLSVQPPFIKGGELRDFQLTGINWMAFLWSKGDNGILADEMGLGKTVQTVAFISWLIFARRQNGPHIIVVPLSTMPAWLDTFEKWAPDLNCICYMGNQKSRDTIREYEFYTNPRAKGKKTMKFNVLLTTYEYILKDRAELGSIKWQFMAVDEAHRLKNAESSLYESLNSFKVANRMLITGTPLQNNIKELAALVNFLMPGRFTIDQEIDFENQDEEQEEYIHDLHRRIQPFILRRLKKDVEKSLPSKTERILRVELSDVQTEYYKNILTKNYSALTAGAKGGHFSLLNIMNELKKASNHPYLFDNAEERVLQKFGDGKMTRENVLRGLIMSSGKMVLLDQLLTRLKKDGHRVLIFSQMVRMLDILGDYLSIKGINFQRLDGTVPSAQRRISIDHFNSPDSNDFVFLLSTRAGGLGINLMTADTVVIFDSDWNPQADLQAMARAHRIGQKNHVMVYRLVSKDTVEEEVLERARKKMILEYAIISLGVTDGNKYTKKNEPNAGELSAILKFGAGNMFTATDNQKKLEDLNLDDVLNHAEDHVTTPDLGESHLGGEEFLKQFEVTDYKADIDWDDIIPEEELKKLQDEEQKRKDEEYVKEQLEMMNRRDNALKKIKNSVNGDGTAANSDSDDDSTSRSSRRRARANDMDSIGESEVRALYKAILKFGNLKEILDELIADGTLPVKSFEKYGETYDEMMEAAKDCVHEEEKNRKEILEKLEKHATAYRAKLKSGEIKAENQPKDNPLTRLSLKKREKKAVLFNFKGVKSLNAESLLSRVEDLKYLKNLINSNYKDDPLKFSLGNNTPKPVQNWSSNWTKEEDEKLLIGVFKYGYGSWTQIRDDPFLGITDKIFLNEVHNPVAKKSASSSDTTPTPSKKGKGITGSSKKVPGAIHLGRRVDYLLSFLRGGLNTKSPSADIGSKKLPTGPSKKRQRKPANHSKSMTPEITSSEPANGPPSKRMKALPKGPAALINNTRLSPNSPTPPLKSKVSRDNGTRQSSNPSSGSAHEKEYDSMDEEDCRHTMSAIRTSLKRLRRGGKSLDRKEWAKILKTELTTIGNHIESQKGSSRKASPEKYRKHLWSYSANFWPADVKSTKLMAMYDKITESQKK
Protein translocase subunit SecA (Escherichia coli (strain K12)), sequence (P10408 whole entry): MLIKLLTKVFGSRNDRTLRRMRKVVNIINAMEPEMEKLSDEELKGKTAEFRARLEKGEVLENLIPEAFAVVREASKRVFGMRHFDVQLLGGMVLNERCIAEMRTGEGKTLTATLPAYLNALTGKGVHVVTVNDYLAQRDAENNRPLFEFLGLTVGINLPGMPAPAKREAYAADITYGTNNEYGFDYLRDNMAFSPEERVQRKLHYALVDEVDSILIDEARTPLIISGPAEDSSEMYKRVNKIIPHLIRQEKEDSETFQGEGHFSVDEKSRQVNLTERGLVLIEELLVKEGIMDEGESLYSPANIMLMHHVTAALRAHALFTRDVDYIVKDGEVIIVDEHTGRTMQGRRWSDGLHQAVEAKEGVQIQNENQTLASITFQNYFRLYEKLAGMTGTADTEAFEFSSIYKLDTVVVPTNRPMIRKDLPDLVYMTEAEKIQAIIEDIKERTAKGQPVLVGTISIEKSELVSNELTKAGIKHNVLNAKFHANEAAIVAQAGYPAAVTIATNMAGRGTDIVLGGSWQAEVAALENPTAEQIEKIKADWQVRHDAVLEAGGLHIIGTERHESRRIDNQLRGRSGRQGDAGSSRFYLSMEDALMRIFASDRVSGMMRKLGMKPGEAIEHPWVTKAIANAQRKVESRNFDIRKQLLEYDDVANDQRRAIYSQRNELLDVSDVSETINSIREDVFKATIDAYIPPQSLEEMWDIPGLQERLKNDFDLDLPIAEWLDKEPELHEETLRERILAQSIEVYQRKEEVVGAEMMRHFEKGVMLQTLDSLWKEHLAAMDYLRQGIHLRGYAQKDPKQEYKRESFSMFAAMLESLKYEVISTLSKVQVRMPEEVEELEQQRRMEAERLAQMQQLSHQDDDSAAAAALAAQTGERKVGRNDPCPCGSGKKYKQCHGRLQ
Sialic acid-binding Ig-like lectin 9 (Homo sapiens), sequence (Q9Y336 whole entry): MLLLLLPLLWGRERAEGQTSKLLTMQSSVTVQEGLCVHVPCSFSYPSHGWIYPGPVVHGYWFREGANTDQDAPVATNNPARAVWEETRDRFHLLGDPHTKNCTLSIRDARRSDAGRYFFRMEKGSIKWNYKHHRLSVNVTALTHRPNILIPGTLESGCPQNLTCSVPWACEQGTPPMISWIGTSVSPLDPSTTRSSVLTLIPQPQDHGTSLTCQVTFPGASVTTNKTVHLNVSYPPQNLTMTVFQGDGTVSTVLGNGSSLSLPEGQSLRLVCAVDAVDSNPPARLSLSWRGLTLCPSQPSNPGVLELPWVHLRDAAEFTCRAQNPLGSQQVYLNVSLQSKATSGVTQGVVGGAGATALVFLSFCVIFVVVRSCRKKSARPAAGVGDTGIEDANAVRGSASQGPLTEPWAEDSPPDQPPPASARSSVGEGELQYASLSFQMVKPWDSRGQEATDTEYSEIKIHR

Regarding `O=C([C@@H]1CC[C@@H]2[C@@H](CCN2Cc2cccc(F)c2)O1)N1CCCCO1`, the Percent Effect in [1] was 3%; in [2], -34.7%; in assay [3], 4.08%; in assay [4], 2.78%; in assay [5], -3.28%; in assay [6] it was -52.5%. The Percent Effect was 9.23% in [7]; 16.6% in [8]; 2.08% in assay [9]; 22.5% in [10]; -4.83% in assay [11].

As to `CCS(=O)(=O)c1ccccc1C(=O)NCc1ccnc(N(C)C)c1`, the Percent Effect in assay [1] is -2.2%; in [2], 28.6%; in [3], -10.1%; in assay [4], 2.33%; in assay [5], 2.62%; in assay [6] it was 4.27%. Further, the Percent Effect in assay [7] is 14%; in assay [8], 4.01%; in assay [9], 9.71%; in assay [10], 24.4%; in assay [11], -10.5%.

For `CC1CCN(S(=O)(=O)NCCCn2cncn2)CC1`, the Percent Effect in [1] is -3.76%; in assay [2], 6.33%; in assay [3], 3.29%; in [4], 1.98%; in assay [5], 1.33%; in assay [6], 5.38%. Besides, the Percent Effect in assay [7] is 5.49%; in assay [8], 23.8%; in assay [9], 5.21%; in assay [10] it was 12.7%; in [11], -7.93%.

As for `CCn1c(CN(C)C)nnc1C1CCN(Cc2ccccc2)CC1`, the Percent Effect in assay [1] was -0.0485%; in assay [2], 10.4%; in assay [3] it was 2.85%; in assay [4], 13.5%; in assay [5], 5.61%; in assay [6], -6.9%. Besides, the Percent Effect is 11.7% in assay [7]; 12.4% in assay [8]; 7.53% in [9]; 21% in assay [10]; -8.57% in [11].

On to `COC(=O)C(c1cc(F)ccc1F)N(C)C(=O)c1csnn1` (stereo not drawn), for which the Percent Effect in assay [1] is 1.09%; in assay [2], 16.5%; in assay [3] it was 3.37%; in assay [4], -5.43%; in assay [5], -5.64%; in assay [6] it was -1.5%. In addition, the Percent Effect in assay [7] was 14.4%; in assay [8], 21.4%; in assay [9], 6.25%; in assay [10], 12.7%; in [11], -27.1%.

In the case of `CC1=N[C@@]2(CC[C@@H]3CN(S(=O)(=O)CC(C)C)C[C@@H]32)C(=O)N1CC(C)C`, the Percent Effect was -5.41% in assay [1]; 5.41% in assay [2]; 5.56% in assay [3]; -6.18% in [4]; -2.64% in assay [5]; 2.23% in assay [6]. Further, the Percent Effect in [7] is 23.8%; in assay [8] it was -9.78%; in [9], 3.24%; in assay [10] it was 10.3%; in [11] it was -0.878%.

As for `CCC(=O)N1CCc2[nH]cnc2C12CCN(C(=O)CCS(C)(=O)=O)CC2`, the Percent Effect was 1.36% in assay [1]; 6.94% in [2]; -9.27% in assay [3]; 3.42% in [4]; 4.37% in assay [5]; 23.4% in [6]. The Percent Effect in assay [7] is 19.1%; in assay [8] it was 22.1%; in assay [9], 5.26%; in assay [10], 7.69%; in assay [11], -2.55%.

In the case of `O=C1CC(N(C(=O)c2ccc3[nH]c4c(c3c2)CCCC4)C2CC2)C(=O)N1` (stereo not drawn), the Percent Effect in assay [1] is -1.37%; in assay [2] it was 27.9%; in assay [3], -6.86%; in [4], -8.64%; in assay [5], 6.33%; in assay [6], -3.8%. Further, the Percent Effect in [7] is 19.7%; in assay [8], -7.55%; in assay [9], 7.39%; in [10], 24.1%; in assay [11], -8.05%.
